Data published in PMC7819943, “Rice protein-binding microarrays: a tool to detect cis-acting elements near promoter regions in rice”.
The full ranking holds about 68,000 sequences; the median of “fluorescence intensity (a.u.)” is about 9,100, and the highest 2% start at about 16,000. Shown is part of a subset that was picked to be rich in the highest values.

target: OsWRKY34 (Oryza sativa, UniProt Q0JBA9 1-250); experiment: protein-binding microarray (RPBM); PBS, 2% BSA, 51.3 ng/ul salmon testes DNA, 50 uM zinc acetate, 200 nM TF, 25 C, 1 h; high values mean tight binding; settings: protein: recombinant; tags: N-terminal polyhistidine and DsRed monomer fusion (pET32a); label: CyDye5-dUTP incorporated in the synthesized complementary strand; 3' TTTTT single-stranded linker to array surface; dsDNA, one strand shown
How it was run: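 Binding signal here means per-feature fluorescence intensity in arbitrary units. The values were read on an Axon 4000B scanner after a custom Agilent array, double-stranded by primer extension with Cy5-dUTP, was incubated with 200 nM protein at 25 °C for 1 h in PBS with 2% BSA, salmon testes DNA and 50 µM zinc acetate, then washed. The proteins were transcription factors with an N-terminal polyhistidine tag and DsRed, expressed in E. coli BL21-CodonPlus and purified on Ni–NTA.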

OsWRKY34, sequence (Q0JBA9 entry or part of it): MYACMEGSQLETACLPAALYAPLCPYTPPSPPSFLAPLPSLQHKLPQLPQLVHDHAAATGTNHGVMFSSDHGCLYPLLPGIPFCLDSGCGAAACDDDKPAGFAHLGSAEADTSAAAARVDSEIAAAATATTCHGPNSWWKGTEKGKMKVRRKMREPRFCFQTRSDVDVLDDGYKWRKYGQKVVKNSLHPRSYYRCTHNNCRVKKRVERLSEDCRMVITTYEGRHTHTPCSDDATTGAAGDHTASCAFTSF

**Q.** How did the binding signal turn out when “TAGCAACTCCGTTCTTTTTCTTCTTTTCTCTCACTCACTCCGGAGTCACCTAGTGCAG” was run?
**A.** The binding signal was 8360 fluorescence intensity (a.u.).

**Q.** For “CTCTCCTCTCCGGTCATCTCATATATACGTATCTATATCGCGGAGTCACCTAGTGCAG”, which binding signal is on record?
**A.** Its binding signal is 8520 fluorescence intensity (a.u.).

**Q.** For “CCCTCCGCTGAGGTTGCGGTTGATGATCTTTCATCAGTGACGGAGTCACCTAGTGCAG”, which binding signal is on record?
**A.** The binding signal was 8590 fluorescence intensity (a.u.).

**Q.** How did the binding signal turn out when “CATTACCGCCACCTTCGATGCCGCCGCCTGCCGCTACCCGCGGAGTCACCTAGTGCAG” was run?
**A.** The binding signal was 8580 fluorescence intensity (a.u.).

**Q.** With “ATTTTGAGTTTTTACTTGTAACGTTTGACCACTTGTCTTACGGAGTCACCTAGTGCAG” as the sequence, how does the binding signal read?
**A.** The binding signal was 8620 fluorescence intensity (a.u.).

**Q.** “TTATCAATATCTCTCTCTCGGCGCGTATAGCCGTCGCGCGCGGAGTCACCTAGTGCAG” was tested. Which binding signal did it give?
**A.** The binding signal was 8690 fluorescence intensity (a.u.).

**Q.** Which binding signal does the source give for “GAGGACGAAGTGGAGGCGGAGGGCAGGTGGGGAGGAGAGCCGGAGTCACCTAGTGCAG” here?
**A.** The binding signal was 8660 fluorescence intensity (a.u.).

**Q.** How did the binding signal turn out when “GTGTGGTCGTCGTGTCGGCGGCGGCGGCGGCGGCGGGAGGCGGAGTCACCTAGTGCAG” was run?
**A.** The binding signal was 14300 fluorescence intensity (a.u.).

**Q.** How did the binding signal turn out when “TGGCTTATCTCGTTTTGTATATCATCTTCTTAATCTTTTTCGGAGTCACCTAGTGCAG” was run?
**A.** Its binding signal is 10500 fluorescence intensity (a.u.).

**Q.** With “ACCGGTGGCTTTGTTTGGTTCCACGGTCTTCAGGTTGGGACGGAGTCACCTAGTGCAG” as the sequence, how does the binding signal read?
**A.** Its binding signal is 8130 fluorescence intensity (a.u.).

**Q.** How did the binding signal turn out when “CATATTTTAATTTTAATGTATGACACCGTTGACTTTTCGACGGAGTCACCTAGTGCAG” was run?
**A.** The binding signal was 16000 fluorescence intensity (a.u.).

**Q.** Which binding signal does the source give for “GCGTGGTTGATTTTTAGTCTTGTCGACTTCGACTTTAAGCCGGAGTCACCTAGTGCAG” here?
**A.** The binding signal was 9120 fluorescence intensity (a.u.).

**Q.** How did the binding signal turn out when “GCTGACATAATTGCTTGTTGGGATTCTTGGGAGGAAATGGCGGAGTCACCTAGTGCAG” was run?
**A.** Its binding signal is 8330 fluorescence intensity (a.u.).

**Q.** “ATGCGTGCGCTCAGCCCATTCTGCTTGTATTTTCAGTACACGGAGTCACCTAGTGCAG” was tested. Which binding signal did it give?
**A.** The binding signal was 11300 fluorescence intensity (a.u.).

**Q.** Which binding signal does the source give for “TGTCGGTGTCGGTGGGCGGGGATTCGCGGTAGTGGTGGAACGGAGTCACCTAGTGCAG” here?
**A.** The binding signal was 19700 fluorescence intensity (a.u.).

**Q.** Which binding signal does the source give for “GCAGCTGATCGATCTGGTTTCTGCTTTGCTGCAACTCACTCGGAGTCACCTAGTGCAG” here?
**A.** The binding signal was 8870 fluorescence intensity (a.u.).

**Q.** Which binding signal does the source give for “ACCATTTGTTTGAGCTCCGGAACCTTTTCGCCGTCCTATGCGGAGTCACCTAGTGCAG” here?
**A.** Its binding signal is 8460 fluorescence intensity (a.u.).

**Q.** “GTAGGGGTGGTGGATTTTTTTTTATTTGCTGAGATGATTTCGGAGTCACCTAGTGCAG” was tested. Which binding signal did it give?
**A.** Its binding signal is 20600 fluorescence intensity (a.u.).

**Q.** “CTGGGGTTAGTTCTATGGATATTTGCTACTCCTGTTGATACGGAGTCACCTAGTGCAG” was tested. Which binding signal did it give?
**A.** Its binding signal is 8220 fluorescence intensity (a.u.).

**Q.** For “TGACGCCGTTGACTTTTTATCTAATGTTTGACTATTCGTCCGGAGTCACCTAGTGCAG”, which binding signal is on record?
**A.** Its binding signal is 43500 fluorescence intensity (a.u.).

**Q.** With “TCTATCTGCCTGACTATCTCTATCTCGATCTCGTCCAGGACGGAGTCACCTAGTGCAG” as the sequence, how does the binding signal read?
**A.** The binding signal was 9860 fluorescence intensity (a.u.).

**Q.** How did the binding signal turn out when “ATCCCCACCGTTGACCGAAGTTGACCTCCAAGAATCCTGACGGAGTCACCTAGTGCAG” was run?
**A.** Its binding signal is 13800 fluorescence intensity (a.u.).

**Q.** “CGCCACCACTGCTGCCATCGTCAACATCCTATATGATTTTCGGAGTCACCTAGTGCAG” was tested. Which binding signal did it give?
**A.** The binding signal was 13400 fluorescence intensity (a.u.).

**Q.** For “AGTGCTGGAGGAGGGAGGCGGGGAGGGGAGCCATCAGCCACGGAGTCACCTAGTGCAG”, which binding signal is on record?
**A.** The binding signal was 17300 fluorescence intensity (a.u.).

**Q.** How did the binding signal turn out when “CGTGAGGAATGGGATTTTTATTTTGCTGGTTACTGTTTGACGGAGTCACCTAGTGCAG” was run?
**A.** Its binding signal is 10000 fluorescence intensity (a.u.).

**Q.** Which binding signal does the source give for “TCCTTTTCTTTTCTTTTATTTTTTTTTGTTTTTTCCCGTTCGGAGTCACCTAGTGCAG” here?
**A.** The binding signal was 8300 fluorescence intensity (a.u.).

**Q.** Which binding signal does the source give for “TACTCCCTCCGTTTTTTAATAGATGACGCCGTTGACTTTTCGGAGTCACCTAGTGCAG” here?
**A.** The binding signal was 16100 fluorescence intensity (a.u.).

**Q.** How did the binding signal turn out when “CCTTTTTGTTGGTCTCTGTTCTTGGGTTGGGTTTTCAGTCCGGAGTCACCTAGTGCAG” was run?
**A.** The binding signal was 20800 fluorescence intensity (a.u.).

**Q.** Which binding signal does the source give for “CGCACGGTTGTTCTCGCCATGATCCTCCTTGCCGCTGTCACGGAGTCACCTAGTGCAG” here?
**A.** The binding signal was 8780 fluorescence intensity (a.u.).

**Q.** “GAGTGGGTGTGGGTTTTCTAGTGGGCAGATTTAGTTTTAACGGAGTCACCTAGTGCAG” was tested. Which binding signal did it give?
**A.** The binding signal was 17200 fluorescence intensity (a.u.).

**Q.** How did the binding signal turn out when “TCACGTTCAACGTTTGACTGTTCGTCTTATTTAAAATTTTCGGAGTCACCTAGTGCAG” was run?
**A.** The binding signal was 8400 fluorescence intensity (a.u.).

**Q.** Which binding signal does the source give for “CGGCGGCGGAGGAGGAGGAGGAGGAGGGCGCGGGGCGGCGCGGAGTCACCTAGTGCAG” here?
**A.** The binding signal was 21700 fluorescence intensity (a.u.).

**Q.** “TTCACGTTCAATGTTTGACCGTTCGTCTTATTTGAAAATTCGGAGTCACCTAGTGCAG” was tested. Which binding signal did it give?
**A.** The binding signal was 8550 fluorescence intensity (a.u.).

**Q.** Which binding signal does the source give for “GCAACGCCGCCGTTTTCTTCGCCTCTCACAGAGACGACTCCGGAGTCACCTAGTGCAG” here?
**A.** Its binding signal is 9200 fluorescence intensity (a.u.).

**Q.** “GCGGAGGTGGTGGTGGCCTTGGAGGAGGTGGCGGCGGAGGCGGAGTCACCTAGTGCAG” was tested. Which binding signal did it give?
**A.** Its binding signal is 14300 fluorescence intensity (a.u.).

**Q.** “GTTCGTTCGCCCTGCTGCTTCTCCCGCCGCATCCATCCCGCGGAGTCACCTAGTGCAG” was tested. Which binding signal did it give?
**A.** The binding signal was 9640 fluorescence intensity (a.u.).

**Q.** Which binding signal does the source give for “CTCCTGCCTGGGTTTGGTTTGGTTTGGCTTTGCTTCTTCCCGGAGTCACCTAGTGCAG” here?
**A.** Its binding signal is 36800 fluorescence intensity (a.u.).

**Q.** With “CCCATTTGCCATGTCAACGCACCGTACTAATTAATCCTTGCGGAGTCACCTAGTGCAG” as the sequence, how does the binding signal read?
**A.** The binding signal was 10200 fluorescence intensity (a.u.).

**Q.** “GGTCTCAGGTTGTCACTTTTCTATCCAGATTTATCGTAGTCGGAGTCACCTAGTGCAG” was tested. Which binding signal did it give?
**A.** The binding signal was 8110 fluorescence intensity (a.u.).

**Q.** How did the binding signal turn out when “ATAGGAGGGGTCATATTAGTAGGGTTTTTTTTGGACGGAGCGGAGTCACCTAGTGCAG” was run?
**A.** The binding signal was 8260 fluorescence intensity (a.u.).

**Q.** Which binding signal does the source give for “CCTATTTTTGATGTTCCGGATTTTTTCTTTGCGGCCAAAACGGAGTCACCTAGTGCAG” here?
**A.** Its binding signal is 11700 fluorescence intensity (a.u.).

**Q.** For “AGATTGTGGTGGGTGTTGATTGTGGTGATCTTGTCCCCTCCGGAGTCACCTAGTGCAG”, which binding signal is on record?
**A.** Its binding signal is 13000 fluorescence intensity (a.u.).

**Q.** Which binding signal does the source give for “CTCTCTTGCCTCTCCTGTCTCTTTCTCGGATTTTTCTCATCGGAGTCACCTAGTGCAG” here?
**A.** The binding signal was 9020 fluorescence intensity (a.u.).

**Q.** For “GGGTGAGTGCGCGTGCGTTGTGAGTGTTTGTATTGTACTGCGGAGTCACCTAGTGCAG”, which binding signal is on record?
**A.** The binding signal was 9790 fluorescence intensity (a.u.).

**Q.** Which binding signal does the source give for “ACTTTTCGCTTTTTATATTTGCATAATTTTTTTCAATAAGCGGAGTCACCTAGTGCAG” here?
**A.** The binding signal was 8150 fluorescence intensity (a.u.).
